# Laboratory results from PubChem BioAssay (NCATS).
# Records with an inconclusive call do not appear. Calls of active or inactive are those of the source. Calls come from the whole dose curve; as a rule, active = well fitted cell-killing curve with a large enough effect; inconclusive = small, poorly fitted or top-dose-only effect, or effect the other way; inactive = no such curve, though single readings can be large or run the other way.
# Test: Quantitative High-Throughput drug screen in 47 multiple myeloma cell lines against the NCATS MIPE library collection: U266_ATCC cell viability assay (AID 1919864); note: nearly all actives have a fitted effect of over 35% in size
# Details: U266 myeloma viability, CellTiter-Glo ATP luminescence, 48 h; series mostly up to 45.8 µM; viability (% of DMSO control): at the top concentration
# Description: PI: Beverly A. Mock Ph.D.
# Laboratory of Cancer Biology and Genetics,
# Center for Cancer Research, National Cancer Institute,
# National Institute of Health, Bethesda, Maryland
# Drug resistance and disease progression are common in multiple myeloma (MM) patients, underscoring the need for new therapeutic combinations. […] We hypothesized that effective combinations would reduce MYC expression and enhance p16 activity. […] These preclinical data identify potentially useful drug combinations for evaluation in drug-resistant MM and reveal potential mechanisms of combined drug sensitivity.
# Described herein is the primary MIPE qHTS used to cherrypick compounds. Validated compounds were then further tested for potential synergistic activiy.
# [1] Peat TJ, Gaikwad SM, Dubois W, Gyabaah-Kessie N, Zhang S, Gorjifard S, Phyo Z, Andres M, Hughitt VK, Simpson RM, Miller MA, Girvin AT, Taylor A, Williams D, D'Antonio N, Zhang Y, Rajagopalan A, Flietner E, Wilson K, Zhang X, Shinn P, Klumpp-Thomas C, McKnight C, Itkin Z, Chen L, Kazandijian D, Zhang J, Michalowski AM, Simmons JK, Keats J, Thomas CJ, Mock BA. Drug combinations identified by high-throughput screening promote cell cycle transition and upregulate Smad pathways in myeloma. Cancer Lett. 2023 Aug 1;568:216284. doi: 10.1016/j.canlet.2023.216284. Epub 2023 Jun 24. PMID: 37356470; PMCID: PMC10408729.
# SEQUENCE No. (e.g., 1, 2, 3, etc.); […] (e.g., Cells, Incubation, Reagent, etc.); VALUE and DESCRIPTION.
# 1; Cells; 5 uL; white, solid bottom 1536-well Greiner assay plate.
# 2; Compounds; 23 nL; Kalypsis pin tool (Wako USA) equipped with a 1536-well pin head to transfer to the assay plates.
# 3; Incubation; 48 hours; 37C incubation.
# 4; Reagent;5uL; CellTiter Glo (Promega).
# 5; Detector; 425V; Luminescence; Viewlux PerkinElmer.
# NOTES (numbers refer to Sequence numbers above)
# 1. The cell-based screening methods employed in this study were like those previously published. Briefly, the corresponding myeloma cell lines were screened in 1,536-well plates with 500 cells, 5-uL per well for inhibition of cell viability (assessed by measuring ATP levels with CellTiterGlo).
# 2. NCATS MIPE 4.0 library of approved and investigational drugs were added using the Kalypsis pin tool. Wells treated with DMSO only for 100% viability and media only for 0% viability were used as controls.
# 3. The assay plates were covered and incubated for 48 hours in a 37C, 5% CO2 incubator with controlled humidity.
# 4. After 48 hours, CellTilter-GloTM luminescent substrate mix (Promega) reagent was added to the assay plate and plates we incubated for 5 min at room temperature.
# 5. Signal was measured as median relative luminescence units on a ViewLux (PerkinElmer) multiplate reader.
# [1] Heske CM, Davis MI, Baumgart JT, Wilson K, Gormally MV, Chen L, Zhang X, Ceribelli M, Duveau DY, Guha R, Ferrer M, Arnaldez FI, Ji J, Tran HL, Zhang Y, Mendoza A, Helman LJ, Thomas CJ. Matrix Screen Identifies Synergistic Combination of PARP Inhibitors and Nicotinamide Phosphoribosyltransferase (NAMPT) Inhibitors in Ewing Sarcoma. Clin Cancer Res. 2017 Dec 1;23(23):7301-7311. doi: 10.1158/1078-0432.CCR-17-1121. Epub 2017 Sep 12. PMID: 28899971; PMCID: PMC6636827.
# Potency is the fitted concentration of half-maximal effect.
SMILES,viability (% of DMSO control),Potency
CNC(=O)CN1CCC(Oc2cc3c(Nc4cccc(Cl)c4F)ncnc3cc2OC)CC1,105% (inactive),–
CC(=O)OCC(=O)[C@@]1(O)[C@H](C)C[C@H]2[C@@H]3C=C(C)C4=Cc5c(cnn5-c5ccccc5)C[C@]4(C)[C@@H]3[C@@H](O)C[C@@]21C,–,7.43 µM (active)
COC(=O)C1=C(C)NC(C)=C(C(=O)OCCN2CCN(C(c3ccccc3)c3ccccc3)CC2)C1c1cccc([N+](=O)[O-])c1 (stereo not given),127% (inactive),–
CN(C)CC=CC(=O)Nc1cc2c(Nc3ccc(F)c(Cl)c3)ncnc2cc1O[C@H]1CCOC1,–,20.9 µM (active)
C[C@H]1C[C@@H]2[C@@H]([C@@H](O)C[C@@]3(C)[C@H]2CC[C@]3(O)C(=O)CO)[C@@]2(C)C=CC(=O)C=C12,110% (inactive),–
CC(=O)Nc1nc(C)c(-c2ccc(Cl)c(S(=O)(=O)NCCO)c2)s1,–,6.62 µM (active)
C=CC(=O)Nc1cc2c(Nc3ccc(F)c(Cl)c3)ncnc2cc1C#CC(C)(C)N1CCN(C)CC1,–,1.05 µM (active)
NC1(Cc2ccc(Cl)cc2)CCN(c2ncnc3[nH]ccc23)CC1,–,20.9 µM (active)
Cc1ccc(CN2CCNCC2)cc1NC(=O)CNc1ccc(F)c(F)c1,–,29.6 µM (active)
OCCCNc1cc(-c2ccnc(Nc3cccc(Cl)c3)n2)ccn1,–,0.148 µM (active)
Cc1ccc(C(=O)Nc2ccc(CN3CCN(C)CC3)c(C(F)(F)F)c2)cc1C#Cc1cnc2cccnn12,–,14.8 µM (active)
CN(C)CCCN=c1c2ccccc2n(C)c2[nH]c(=O)n(C)c(=O)c12,–,8.33 µM (active)
CC(C)c1cnn2c(NCc3ccccc3)cc(N[C@@H](CO)[C@H](O)CO)nc12,–,0.296 µM (active)
O=C(NCCCNc1nc(Nc2cccc(NC(=O)N3CCCC3)c2)ncc1I)c1cccs1,–,18.7 µM (active)
COc1cc2ncnc(Nc3ccc(F)c(Cl)c3)c2cc1NC(=O)C=CCN1CCCCC1,–,1.18 µM (active)
Fc1cc(-c2cccc3ncc(-c4cnn(C5CCNCC5)c4)nc23)cc(F)c1CN1CCOCC1,–,20.9 µM (active)
O=C(CCCCCCC(=O)Nc1ccc([C@H]2O[C@@H](CSc3nc(-c4ccccc4)c(-c4ccccc4)o3)C[C@@H](c3ccc(CO)cc3)O2)cc1)NO,–,13.2 µM (active)
Cc1cccc(C=NNc2cc(N3CCOCC3)nc(OCCc3ccccn3)n2)c1,–,6.62 µM (active)
CC(C)(C)OC(=O)Nc1ccc(-c2cc(C(=O)NCCCCCCC(=O)NO)no2)cc1,–,2.96 µM (active)
CC1(C)OC2=C(C(=O)c3ccccc3C2=O)[C@H](NCc2ccccc2)[C@H]1O,–,2.64 µM (active)

SMILES,viability (% of DMSO control),Potency
CCOc1ccccc1OCCNC(C)Cc1ccc(OC)c(S(N)(=O)=O)c1 (stereo not given),125% (inactive),–
CNC(=O)c1c(F)cccc1Nc1nc(Nc2cc3c(cc2OC)CCN3C(=O)CN(C)C)nc2[nH]ccc12,–,3.32 µM (active)
COCCn1c2c([n+](Cc3cnccn3)c1C)C(=O)c1ccccc1C2=O,–,0.0059 µM (active)
Cn1cc(-c2[nH]c3cc(NC(=O)[C@H](N)C4CCCCC4)cc4c3c2C=NNC4=O)cn1,–,18.7 µM (active)
CC(=O)c1c(C)c2cnc(Nc3ccc(N4CCNCC4)cn3)nc2n(C2CCCC2)c1=O,–,20.9 µM (active)
CNC(=O)c1ccccc1Nc1nc(Nc2ccc(N3CCOCC3)cc2OC)ncc1Cl,–,13.2 µM (active)
CCCn1c(=O)c2[nH]c(-c3cnn(Cc4cccc(C(F)(F)F)c4)c3)nc2n(CC)c1=O,163% (inactive),–
Cc1coc2c1C(=O)C(=O)c1c-2ccc2c1CCCC2(C)C,112% (inactive),–
Cc1cn2c(-c3cn[nH]c3)cnc2c(Nc2ccc(C(=O)N3CCNCC3)cc2F)n1,–,13.2 µM (active)
COc1c(OCCCN2CCOCC2)ccc2c3n(c(=NC(=O)c4cnc(N)nc4)nc12)CCN3,–,0.645 µM (active)
Cc1nc(N)ncc1-c1nc(N2CCOCC2)c2sc(C(C)(C)O)cc2n1,–,5.26 µM (active)
COc1cc2c(Nc3ccc(NC(=O)c4ccccc4)cc3)ncnc2cc1OCCCN1CCOCC1,–,23.5 µM (active)
COc1ccc(-c2cc3c(C)nc(N)nc3n(C3CCC(OCCO)CC3)c2=O)cn1 (stereo not given),–,0.264 µM (active)
O=C(NC1CCNCC1)c1[nH]ncc1NC(=O)c1c(Cl)cccc1Cl,–,0.187 µM (active)
COc1ccc2c(c1)CC[C@@H](CN(C)CC(=O)O)[C@H]2c1ccccc1,–,16.6 µM (active)
CC1(C)CCC(c2ccc(Cl)cc2)=C(CN2CCN(c3ccc(C(=O)NS(=O)(=O)c4ccc(N[C@H](CCN5CCOCC5)CSc5ccccc5)c(S(=O)(=O)C(F)(F)F)c4)cc3)CC2)C1,–,14.8 µM (active)
Nc1nc(NCCNc2ncc(-n3ccnc3)c(-c3ccc(Cl)cc3Cl)n2)ccc1[N+](=O)[O-],113% (inactive),–
COC(=O)c1ccc2c(C(=Nc3ccc(N(C)C(=O)CN4CCN(C)CC4)cc3)c3ccccc3)c(O)[nH]c2c1,–,18.7 µM (active)
C=CC(=O)Nc1cccc(Oc2nc(Nc3ccc(N4CCN(C)CC4)cc3OC)ncc2Cl)c1,–,23.5 µM (active)
COc1cc2c(cc1-c1c(C)noc1C)ncc1[nH]c(=O)n([C@H](C)c3ccccn3)c12,–,18.7 µM (active)
